Screening data: PubChem BioAssay, National Center for Advancing Translational Sciences (NCATS)
Sampled rows, rich in hits. Any-hit rate of the full collection: about 3.6%.
D1 agonist: human D1 receptor agonism; P21728; HEK293 T-REx D1 cells, calcium flux, agonist mode; activation, % at 2 µM; 360,000 tested, 1% active
Target sequence (P21728 whole entry, looked up): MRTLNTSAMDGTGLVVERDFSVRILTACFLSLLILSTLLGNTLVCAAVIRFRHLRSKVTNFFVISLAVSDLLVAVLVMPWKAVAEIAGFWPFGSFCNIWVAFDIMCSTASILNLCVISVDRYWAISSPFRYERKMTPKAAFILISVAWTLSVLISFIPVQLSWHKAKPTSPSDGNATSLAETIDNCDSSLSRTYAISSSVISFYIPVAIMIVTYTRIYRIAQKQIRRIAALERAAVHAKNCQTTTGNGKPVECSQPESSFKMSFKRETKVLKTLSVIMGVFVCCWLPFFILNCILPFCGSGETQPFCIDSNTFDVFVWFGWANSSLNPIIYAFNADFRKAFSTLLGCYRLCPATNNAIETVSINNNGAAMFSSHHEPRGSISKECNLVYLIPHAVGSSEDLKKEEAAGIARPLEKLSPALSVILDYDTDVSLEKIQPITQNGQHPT
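Tetracycline-induced HEK293 TREx D1 cells, force-coupled to calcium signalling, were dye-loaded with a no-wash calcium kit. Compound was pin-added after a 10 s baseline. Fluorescence was read kinetically at 1 cycle/s for 180 s, with calcium rises flagged as agonism.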
TRHR PAM: TRH receptor (human) allosteric enhancement | P34981 | TRHR cells, fluo-8 calcium fluorescence, EC20 TRH enhancement | enhancement, % at 2 µM | 360,000 tested, 0.66% active; in the data active means enhancement above about 30%
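TRHR-expressing cells loaded with fluo-8 calcium dye were read kinetically (ex 480/em 530) during compound addition, then stimulated with an EC20 of TRH (10 nM final). Enhancement of the Gq-mediated intracellular calcium response was scored.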
TRHR agonist: TRH receptor (human) agonism | 360,000 tested, 0.18% active | P34981 | activation, % at 2 µM | AID 493084 | TRHR cells, calcium flux fluo-8, FDSS agonist mode
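Steps: seed TRHR cells overnight; add fluo-8 no-wash Ca dye, RT 30 min–1.5 h; record 10 s baseline; pin-transfer compounds; monitor fluorescence 1 cycle/s for the agonist window. Calcium increases flag candidate agonists.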
D1 PAM: potentiators of human D1 dopamine receptor; HEK293 TREx D1 cells, calcium flux, dopamine EC20 potentiation; potentiation, % at 10 µM; 360,000 tested, 0.036% active; in the data active means potentiation above about 30%
LDHA block: LDHA (human) enzyme inhibition; activity change, % (values are at about 110 or 230 µM); P00338; 480,000 tested, 0.15% active; purified LDHA, NADH/diaphorase-resazurin fluorescence; stronger effect = lower value; in the data active means activity change below about -30%
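Human LDH5 at 2 nM final in Tris HCl pH 7.4 with 0.06 mM NADH and 0.2 mM pyruvate, reacted 5 minutes at room temperature. Remaining NADH coupled via diaphorase/resazurin; resorufin fluorescence read at 0 and 20 minutes, normalized to enzyme-free and DMSO wells.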
D1 antagonist: antagonists of human D1 dopamine receptor. P21728. HEK293 TREx D1 cells, calcium flux, dopamine EC80; stronger effect = lower value. activity change, negative = inhibition, % at 10 µM. 360,000 tested, 3.2% active; in the data active means activity change below about -30%
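Using tetracycline-induced force-coupled D1 Hek293 cells and a calcium dye, signals were followed for 180 s after compound, then for 180 s after EC80 dopamine, to detect inhibitors.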
Each line names hits and unclear results; the compound was inactive in the other large screens. Unless noted, no stated cut-off is given here; in the data, active means activation above about 30%; inactive means the rest.

CCOC(=O)c1sc(NC(=O)c2cccc(S(=O)(=O)N3CCc4ccccc43)c2)c(C#N)c1C	D1 antagonist -32
CN(CC(=O)NC(=O)NCc1ccccc1)Cc1ccc(Cl)cc1Cl	none (no result: D1 agonist, TRHR PAM, TRHR agonist, D1 PAM, D1 antagonist)
O=C(CNc1cc(S(=O)(=O)N2CCCCC2)ccc1N1CCCCC1)Nc1ccc(F)cc1	none (no result: D1 agonist, TRHR PAM, TRHR agonist, D1 PAM, D1 antagonist)
Cc1ccc(-n2nc3c(c2NC(=O)c2ccco2)CS(=O)(=O)C3)c(C)c1	none
Cn1c(C(N)=O)cnc1Sc1ncc(C(F)(F)F)cc1Cl	D1 antagonist -47
CCCC(C(=O)Nc1ccc(S(=O)(=O)N2CCOCC2)cc1)c1ccccc1 (stereo unspecified)	D1 agonist 37
Cc1cc(C(=O)COc2ncnc3ccc(Br)cc23)c(C)n1C	none (no result: D1 agonist, TRHR PAM, TRHR agonist, D1 PAM, D1 antagonist)
Cc1cc(SCC(=O)N/N=C/c2ccc(O)c(O)c2)c(C)cc1Br	D1 antagonist -32
Cc1ccc(S(=O)(=O)N(C)CC(=O)OCc2coc(-c3cccs3)n2)cc1	none (no result: D1 agonist, TRHR PAM, TRHR agonist, D1 PAM, D1 antagonist)
O=C1CC(c2cccc(O)c2)Oc2ccccc21 (stereo unspecified)	D1 antagonist -32
CC1CCN(C(=S)Nc2ccc(SC(F)F)cc2)CC1	D1 antagonist -41
C=CCN1C(=O)/C(=C/C=C2/N(CC)c3ccc(S(=O)(=O)N(C)C)cc3N2CC)SC1=S	D1 agonist 118, TRHR agonist 45
CCOC(=O)c1c(C)[nH]c(C(=O)C(C)Cl)c1C (stereo unspecified)	D1 antagonist -31.7
COCCn1cc(C(=O)NCCc2c(C)cc(C)cc2C)ccc1=O	none (no result: D1 agonist, TRHR PAM, TRHR agonist, D1 PAM, D1 antagonist)
COC(=O)CC(NS(=O)(=O)c1cccs1)c1ccccc1Cl (stereo unspecified)	none
CCCN(CCC)c1nc(N)nc(-c2cc(Cl)ccc2OC)n1	D1 antagonist -75
CC(NC(=O)c1cc(S(=O)(=O)N(C)C)ccc1Br)c1cc2ccccc2o1 (stereo unspecified)	none (no result: D1 agonist, TRHR PAM, TRHR agonist, D1 PAM, D1 antagonist)
CC(=O)NS(=O)(=O)c1ccc(N=NN2CCCCCC2)cc1	none
COc1ccc(C(CNC(=O)CNC(=O)c2ccccc2Cl)N2CCCC2)cc1 (stereo unspecified)	none
COC(=O)[C@@H](NC(=O)Nc1ccc(OC(F)(F)F)cc1)C(C)C	D1 antagonist -42
CC(C)(C)c1ccc(C(=O)NCCOc2ccccc2F)cc1	none
CCOC(=O)c1oc2ccc(CC#N)cc2c1C	none (no result: D1 agonist, TRHR PAM, TRHR agonist, D1 PAM, D1 antagonist)
CCN(C(=O)CN1CCN(C)CC1)c1cccc2ccccc12	LDHA block -36
COc1ccc(CN(C(=O)c2nsc(Cl)c2Cl)C(C(=O)NC2CCCCC2)c2ccc(OC)cc2)cc1 (stereo unspecified)	none
CN(C)C(=O)c1ccc(NC(=O)c2cccc(S(=O)(=O)N3CCCc4ccccc43)c2)cc1	D1 antagonist -31
Cc1ccc(C(NC(=O)c2n[nH]c(=O)c3ccccc23)C2CC2)cc1 (stereo unspecified)	none (no result: D1 agonist, TRHR PAM, TRHR agonist, D1 PAM, D1 antagonist)
O=C(N/N=C/c1ccc(O)cc1)c1ccc(NC(=O)c2ccccc2Br)cc1	D1 antagonist -47
CN(C)C(=O)c1ccc(NC(=O)c2cccc(S(=O)(=O)N3CCCCCC3)c2)cc1	none
OCCNCc1c(OCc2ccc(Cl)cc2)ccc2ccccc12	D1 agonist 160, D1 antagonist -38
Cc1cc(=O)oc2cc(NC(=O)Cc3ccc(Cl)cc3)ccc12	none (no result: D1 agonist, TRHR PAM, TRHR agonist, D1 PAM, D1 antagonist)
NC(=O)C1CCCCN1C(=O)c1nn(-c2ccccc2)c(=O)c2ccccc12 (stereo unspecified)	none (no result: D1 agonist, TRHR PAM, TRHR agonist, D1 PAM, D1 antagonist)
O=C(c1cccc(NS(=O)(=O)c2ccc(F)cc2)c1)N1CCN(c2ccccc2)CC1	D1 antagonist -42
O=C(NC1(O)C(=O)c2ccccc2C1=O)c1ccc(C(F)(F)F)cc1	none
CC(=O)Nc1ccc(S(=O)(=O)N2CCC(C(=O)Nc3nccs3)CC2)cc1	D1 antagonist -39
COc1ccc(CNC(=O)NOCc2ccccc2)cc1OC	none (no result: D1 agonist, TRHR PAM, TRHR agonist, D1 PAM, D1 antagonist)
Cc1ccc(-c2nc3sc4c(N)ncnc4c3c3c2CCCC3)cc1	D1 antagonist -60.6
Cc1ccc(S(=O)(=O)N(C)C)cc1NC(=O)CSc1nnnn1-c1ccc(O)cc1	none
Cc1ccc(C)c(OCC(O)CN2CCC(Cc3ccccc3)CC2)c1 (stereo unspecified)	D1 agonist 47, D1 antagonist -78
O=C(CSc1nnnn1C1CCCCC1)Nc1cccc(CN2CCSCC2)c1	none (no result: D1 agonist, TRHR PAM, TRHR agonist, D1 PAM, D1 antagonist)
CN1C2CCC1CC(NC(=O)CSc1ccc(Cl)cc1)C2 (stereo unspecified)	none
COc1cccc(N(CC(=O)NC2CCCCC2)C(=O)c2snc(C(N)=O)c2N)c1	D1 antagonist -35
COc1ccc(-c2nc3ccccn3c2NCc2ccc3c(c2)OCO3)cc1	none
Cc1ccc(S(=O)(=O)N2CCN(S(=O)(=O)N3CCC(C)CC3)CC2)c(C)c1	none
CCOc1ccc(NC(=O)COc2ccc(S(=O)(=O)N3CCOCC3)cc2)cc1	none (no result: D1 agonist, TRHR PAM, TRHR agonist, D1 PAM, D1 antagonist)
O=C(NC1=NCCS1)c1cc(-c2ccccc2)nn1-c1ccccc1	D1 antagonist -47
O=C(O)c1ccc2c(c1)C(=O)N(N1C(=O)c3ccccc3C1=O)C2=O	TRHR PAM 31.3
CCC1=Nc2cc(C(=O)NCCN3CCOCC3)ccc2Sc2ccc(Br)cc21	D1 antagonist -36.1
CCc1ccc(C(CNS(=O)(=O)c2cccs2)N(C)C)cc1 (stereo unspecified)	none (no result: D1 agonist, TRHR PAM, TRHR agonist, D1 PAM, D1 antagonist)
COc1cccc(CNC(=O)c2cc3c(s2)-c2c(C)cccc2OC3)c1	D1 antagonist -36
CC(O)CNCCNCc1c(OCc2ccccc2)ccc2ccccc12 (stereo unspecified)	D1 agonist 122
COc1ccc(CCNC(=O)COC(=O)c2ccc(C)s2)cc1OC	D1 antagonist -33
CC(Sc1ccc(Br)cc1)c1nc(-c2ccco2)no1 (stereo unspecified)	none (no result: D1 agonist, TRHR PAM, TRHR agonist, D1 PAM, D1 antagonist)
Cc1ccc(C(=O)NC23CC4CC(CC(C4)C2)C3)cc1Cl	none (no result: D1 agonist, TRHR PAM, TRHR agonist, D1 PAM, D1 antagonist)
CC1CCC(C(C)C)C(OCC(O)CNC(C)c2ccccc2)C1 (stereo unspecified)	D1 agonist 33
Cc1ccc(NC(=O)c2cc([N+](=O)[O-])ccc2N2CCOCC2)cc1C	D1 antagonist -30
O=c1[nH]c(CN2CCN(c3ccc(F)cc3)CC2)nc2ccccc12	TRHR PAM 34
CCC(=O)Nc1ccc(N/C(N)=N/c2nc(C)cc(C)n2)cc1	none
CCCCCCCCCCSc1n[nH]c(NC(C)=O)n1	D1 antagonist -41
O=C(COc1ccc2c3c(c(=O)oc2c1)CCC3)Nc1ccc(CN2CCOCC2)cc1	TRHR PAM 33
